Measured values: PubChem BioAssay (NCATS)

Assay: qHTS drug screen for cell cycle checkpoint inhibitors in PARPi-resistant BRCA-mutant ovarian cancer cell lines. (AID 1963452)
Settings: PEO1/OlaR viability, CellTiter-Glo luminescence, 96 h; measured here: PEO4 Z-AUC; stronger effect = lower value
Procedure, shortened: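 PEO1, PEO4 and PEO1/OlaR ovarian cancer cells, 600 per well, exposed 96 h at 37C to a dilution series. Viability read by CellTiter-Glo luminescence, normalized to DMSO and empty wells; activity summarized as Z-AUC.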

SMILES | Z-AUC
CC1CNc2c(cccc2S(=O)(=O)N[C@@H](CCCN=C(N)N)C(=O)N2CC[C@@H](C)C[C@@H]2C(=O)O)C1 (some centres undefined) | 1.06
CCC(=O)NCC[C@@H]1CCc2ccc3c(c21)CCO3 | 0.501
COc1nccc(-c2c(-c3ccc(F)cc3)ncn2C2CCNCC2)n1 | 0.889
Cc1ccc2c(=O)c3cccc(CC(=O)O)c3oc2c1C | 0.37
COC(=O)N1CCN(Cc2cccc(NC(=O)Nc3ccc(C)nc3)c2F)CC1 | -0.622
O=C1C(c2c(O)[nH]c3ccccc23)=Nc2ccccc21 | 0.396
O=c1cc(-c2ccc(O)c(O)c2)oc2cc(O)cc(O)c12 | 0.398
O=c1[nH]nc(OCCCc2ccc(Cl)cc2)c(NCc2cccnc2)c1Br | -1.42
CO[C@@H]1C(N(C)C(=O)c2ccccc2)C[C@H]2O[C@]1(C)n1c3ccccc3c3c4c(c5c6ccccc6n2c5c31)C(=O)NC4=O (some centres undefined) | -0.413
CC1(COc2ccc3c(c2)ncn3-c2ccc3cccc(N4CCC(N)CC4)c3n2)COC1 | -0.193
COc1nccc(-c2c(-c3ccc(F)cc3)ncn2C2CCC(O)CC2)n1 (centres undefined) | 1.21
COc1ccc2c(c1)c(C1=C(c3c[nH]c4ccccc34)C(=O)NC1=O)cn2CCCN(C)C | -1.4
COc1c(C)cnc(Cn2cnc3c(Cl)nc(N)nc32)c1C | -0.434
COc1cc2ncn(-c3cc(OCc4ccccc4S(C)(=O)=O)c(C#N)s3)c2cc1OC | 0.362
O=C(Nc1cccc(Cl)c1)Nc1ncc(CCNc2ncnc3ccsc23)s1 | -1.17
COC(=O)Nc1ccc(-c2nc(N3CCOCC3)c3cnn(C4CCN(C(=O)OC)CC4)c3n2)cc1 | -0.355
CCCC1OC2C[C@@H]3[C@H]4CCC5=CC(=O)C=C[C@]5(C)[C@H]4C(O)C[C@]3(C)[C@]2(C(=O)CO)O1 (some centres undefined) | -0.396
COc1cc2nccc(Oc3ccc(NC(=O)Nc4cc(C)on4)c(Cl)c3)c2cc1OC | 0.0316
Cc1ccc(NC(=O)c2cccc(N(C)C)c2)cc1NC(=O)c1ccc(O)cc1 | 0.905
Cc1ccc(S(=O)(=O)Nc2nc3ccccc3nc2Nc2ccc3nsnc3c2)cc1 | -0.705

SMILES | Z-AUC
COc1cc(Nc2nc3ccccc3nc2NS(=O)(=O)c2ccc(NC(=O)c3ccc(C)c(OC)c3)cc2)cc(OC)c1 | -0.582
CC1=C(CC(=O)O)c2cc(F)ccc2C1=Cc1ccc(S(C)=O)cc1 (centres undefined) | 0.523
O=C(O)CCNc1cc(N2CCc3ccccc3CC2)nc(-c2ccccn2)n1 | 0.175
c1ccc(CNc2nc(N3CCOc4ccccc43)nc3c2CCCC3)cc1 | 1.17
O=C(CO)N1CCC(c2[nH]nc(-c3ccc(Cl)cc3)c2-c2ccncn2)CC1 | 0.147
Cc1ccc(NC(=O)c2ccc(CN3CCN(C)CC3)cc2)cc1Nc1nc(-c2cccnc2)cs1 | -0.741
CCC(c1ccc(O)cc1)C(CC)c1ccc(O)cc1 (centres undefined) | -0.679
Cc1ccc(C2=Nc3ccc(Cl)cc3OC2)cc1 | 0.727
Nc1ccn([C@@H]2O[C@H](CO)[C@@H](O)[C@H]2O)c(=O)n1 | 1.4
Nc1ncnc2c1c(-c1cccc(OCc3ccccc3)c1)cn2C1CC(CN2CCC2)C1 (centres undefined) | -0.746
CCNC(=O)c1noc(-c2cc(C(C)C)c(O)cc2O)c1-c1ccc(CN2CCOCC2)cc1 | -1.08
CCCCCCCCCCCCCCCC(=O)O[C@H]1[C@@H](O)[C@@H](O)[C@@H]([C@H](NC(=O)[C@@H]2C[C@@H](CCC)CN2C)[C@H](C)Cl)O[C@@H]1SC | 0.552
C[C@@]1(C(=O)Nc2ccc(F)nc2)CCCN1c1nc(Nc2cc(C3CC3)[nH]n2)c2cccn2n1 | -0.135
CC(C)(OCc1nn(Cc2ccccc2)c2ccccc12)C(=O)O | 1.54
CCc1cc(-c2n[nH]c(C)c2-c2ccc3c(c2)OCCO3)c(O)cc1O | 0.316
CSc1cccc(Nc2ncc3cc(-c4c(Cl)cccc4Cl)c(=O)n(C)c3n2)c1 | 0.318
C[C@@H](O[C@H]1OCCN(Cc2n[nH]c(=O)[nH]2)[C@@H]1c1ccc(F)cc1)c1cc(C(F)(F)F)cc(C(F)(F)F)c1 | -0.245
COc1cc(F)c(C(C)C)cc1-c1ccc(C(F)(F)F)cc1CN1C(=O)O[C@H](c2cc(C(F)(F)F)cc(C(F)(F)F)c2)[C@@H]1C | 0.327
COc1ccc(Cn2ccc3ccc(C(=O)NO)cc32)cc1 | 1
